Screen size: about 190,000 compounds; about 4,100 (2.2%) were called active. What follows is part of a selection rich in actives, with near analogues and random picks from the rest. Unmarked numbers belong to inactive results.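 The calls were made as follows: active = thallium flux slope and its plate-corrected score both differing from the plate sample mean at a set confidence after two filtering rounds, in either direction; inactive = the rest.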
biological target: Solute carrier family 12 member 5 (Homo sapiens) (UniProt Q9H2X9); test: modulation of human KCC2 ion transport – cell-based, HEK293 KCC2, FluoZin-2 fluorescence, MLSMR, primary screen (AID 1456); conditions: KCC2 cells, thallium flux FluoZin-2 fluorescence; at 10 µM;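 as to B-score of Tl+ flux slope (higher = more flux/activation; lower = inhibition): slope of fluorescence scaled to starting intensity during 10 to 20 s after thallium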
Sequence (Q9H2X9 whole entry, looked up): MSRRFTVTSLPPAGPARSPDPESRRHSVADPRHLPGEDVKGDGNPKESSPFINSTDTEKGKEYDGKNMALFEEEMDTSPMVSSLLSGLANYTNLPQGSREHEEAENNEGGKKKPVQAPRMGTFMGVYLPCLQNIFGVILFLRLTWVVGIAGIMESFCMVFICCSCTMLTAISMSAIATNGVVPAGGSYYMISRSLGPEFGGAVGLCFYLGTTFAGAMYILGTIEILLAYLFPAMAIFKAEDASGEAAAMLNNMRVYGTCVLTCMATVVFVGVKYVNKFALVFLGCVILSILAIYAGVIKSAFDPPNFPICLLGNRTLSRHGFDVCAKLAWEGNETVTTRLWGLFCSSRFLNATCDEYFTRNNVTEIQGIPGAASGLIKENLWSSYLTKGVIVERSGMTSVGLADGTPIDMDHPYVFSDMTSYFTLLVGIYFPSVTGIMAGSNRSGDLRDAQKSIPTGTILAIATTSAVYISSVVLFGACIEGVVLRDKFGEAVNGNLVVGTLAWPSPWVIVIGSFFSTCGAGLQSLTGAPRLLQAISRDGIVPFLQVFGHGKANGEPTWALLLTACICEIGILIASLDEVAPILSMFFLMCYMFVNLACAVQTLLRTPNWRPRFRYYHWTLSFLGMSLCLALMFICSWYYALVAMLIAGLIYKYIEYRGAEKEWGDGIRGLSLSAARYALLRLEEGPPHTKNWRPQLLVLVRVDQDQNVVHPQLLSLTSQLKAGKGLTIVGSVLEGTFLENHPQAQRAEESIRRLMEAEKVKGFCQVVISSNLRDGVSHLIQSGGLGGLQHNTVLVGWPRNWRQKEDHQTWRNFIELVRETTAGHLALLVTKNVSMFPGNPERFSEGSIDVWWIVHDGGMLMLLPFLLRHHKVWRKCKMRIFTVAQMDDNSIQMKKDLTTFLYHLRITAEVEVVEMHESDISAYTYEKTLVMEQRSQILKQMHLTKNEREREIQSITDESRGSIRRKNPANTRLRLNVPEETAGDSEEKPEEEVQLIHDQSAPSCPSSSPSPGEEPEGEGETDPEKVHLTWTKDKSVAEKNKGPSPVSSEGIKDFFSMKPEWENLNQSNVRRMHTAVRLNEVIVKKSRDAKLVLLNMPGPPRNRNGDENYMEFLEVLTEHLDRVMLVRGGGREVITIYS

Row | Structure (SMILES) | B-score of Tl+ flux slope (higher = more flux/activation; lower = inhibition)
1 | Clc1ccc(C[n+]2cc(-c3ccccc3)n3c2CCC3)cc1 | 0.476
2 | COc1ccccc1P(=O)(c1ccccc1)c1ccccc1NC(C)=O (configuration not stated) | 0.0591
3 | CC(C)=NN1C(=O)c2ccccc2NC1(C)C | 0.347
4 | Cc1ccc(Cc2nc(-c3cccc(C)c3)no2)cc1 | -0.589
5 | CC(=O)NNC(=O)c1csc(Cc2c(Cl)sc3ccc(Cl)cc23)n1 | 13.6 (active)
6 | CC1CCCCN1S(=O)(=O)c1ccc(S(=O)(=O)N(CC(=O)Nc2ccccc2)Cc2cccs2)cc1 (configuration not stated) | 0.0298
7 | CN(C)c1ccc(/C=C/C(=O)c2ccc(O)cc2)cc1[N+](=O)[O-] | -1.51
8 | O=C1c2cccc3c([N+](=O)[O-])ccc(c23)C(=O)N1CC1CCCO1 (configuration not stated) | -3.38
9 | O=C(CCl)N(Cc1cccc([N+](=O)[O-])c1)c1cccc(Cl)c1 | -0.452
10 | COc1cc(C=O)ccc1Oc1nnnn1-c1ccccc1 | -0.736
11 | CCCc1ccc(C(=O)[C@@H]2[C@@H](C(C)=O)N3c4ccc(F)cc4C=C[C@@H]3[C@@]23C(=O)Nc2ccccc23)cc1 | 0.383
12 | O=c1c2ccccc2nc2n1C1(CCCCC1)Cc1ccccc1-2 | -0.241
13 | CCN(CC)CCCN=Cc1c(O)n(-c2ccc(C)cc2)c(=O)c2ccccc12 | -0.624
14 | Fc1cc(F)c2nc(N3CCOCC3)sc2c1 | -0.123
15 | COc1cc(NC(=O)c2ccccc2NS(=O)(=O)c2ccc(Cl)s2)cc(OC)c1 | -5.32 (active)
16 | CC(CO)(CO)NC(=O)c1ccc(=O)[nH]n1 | -0.424
17 | O=C(CSc1nnc(-c2cccs2)n1Cc1ccco1)c1ccc2c(c1)OCO2 | -2.4
18 | COc1ccc(NS(=O)(=O)c2ccc(N3CCOCC3)c(NC(=O)c3ccccc3Br)c2)cc1 | -1.53
19 | S=C(NNC(=S)NC1CC2CCC1C2)NC1CC2C=CC1C2 (configuration not stated) | 0.801
20 | COc1ccc([N+](=O)[O-])cc1NC(=O)CCc1ccccc1 | -1.49
21 | Cc1ccc(NC(=S)NC(=O)c2ccc(-c3ccccc3)cc2)cc1 | 1.16
22 | CCC(=O)NC(=Nc1nc2ccccc2s1)NC(=O)CC | 41 (active)

Row | Structure (SMILES) | B-score of Tl+ flux slope (higher = more flux/activation; lower = inhibition)
23 | Cn1c(CCC(=O)Nc2ccccc2F)nnc1SCC(=O)Nc1ccccc1Cl | -0.846
24 | O=C(Nc1ccn(Cc2ccc(F)cc2)n1)c1ccncc1 | -1.12
25 | c1ccc2c(C[n+]3csc4ccccc43)cccc2c1 | 4.99 (active)
26 | O=C(Nc1ccc2nccnc2c1)c1ccco1 | 0.0364
27 | C#CCNc1ccc(C(=O)OCC)cc1 | 0.0911
28 | COc1ccc2c(CN3CCN(S(=O)(=O)c4cccs4)CC3)cc(=O)oc2c1 | -3.36
29 | COC(=O)c1cccc(NS(C)(=O)=O)c1 | 0.136
30 | O=C(Nc1cccc(C(F)(F)F)c1)c1ccc(N2CCNCC2)c([N+](=O)[O-])c1 | 1.31
31 | O=C(Nc1cccc(Cl)c1)Nc1nnc(-c2ccccc2)o1 | 3.17
32 | CC(=O)NC(=S)NNC(=O)c1ccc(Br)cc1 | 5.47 (active)
33 | S=C(NCc1ccc(Cl)cc1)NC1CCCCC1 | -1.07
34 | COc1cc2c(cc1/C=C1/NC(=O)N(c3ccccc3)C1=O)OCO2 | 0.747
35 | Cc1cc([N+](=O)[O-])nn1Cc1ccc(F)cc1 | -0.826
36 | Nc1nc(Sc2ncccc2[N+](=O)[O-])n[nH]1 | -0.977
37 | Cc1ccc(OC(=O)c2c(C)nn(-c3ccccc3)c2C)cc1 | 0.00646
38 | CC1=CC(C)(C)NC(=S)N1NC(=O)c1ccccc1Cl | 1.28
39 | Cc1cccc(NC(=O)CSc2nnc(CCNC(=O)OC(C)(C)C)o2)c1C | -0.155
40 | Cc1coc2cc3oc(=O)c(CCC(=O)O)c(C)c3cc12 | -0.564
41 | COc1ccc(Cl)cc1C(=O)NNC(=S)NC1CCCC1 | 0.52
42 | Cc1cccc(NC(=O)c2ccc([N+](=O)[O-])o2)c1 | -0.0536
43 | S=c1[nH]nc(-c2ccco2)n1/N=C/c1ccccc1 | 4.67
44 | CN(C)S(=O)(=O)c1cccc(NC(=S)NCc2ccc3c(c2)OCO3)c1 | -0.00969

Row | Structure (SMILES) | B-score of Tl+ flux slope (higher = more flux/activation; lower = inhibition)
45 | O=C(Nc1nnc(Cc2ccc(Cl)cc2)s1)c1ccncc1 | -2.1
46 | COc1ccc(Cl)cc1C(=O)NNC(=O)c1nc2nc(C)cc(C)n2n1 | -1.53
47 | CCn1c(=O)cc(O)c2ccccc21 | 0.265
48 | COc1ccc(-n2c(C)nc3c(cnn3-c3ccccc3)c2=O)cc1 | -0.335
49 | O=C(CSc1nc2ccccc2s1)Nc1ccc(C(=O)O)cc1 | 0.381
50 | CC(=O)Oc1ccccc1C(=O)Nc1ncc([N+](=O)[O-])s1 | -3 (active)
51 | O=C(c1cn(-c2ccccc2)nc1-c1cc2ccccc2oc1=O)N1CCOCC1 | -0.172
52 | Cc1c(C(=O)NC(=S)NCc2cccnc2)oc2ccccc12 | 13.6 (active)
53 | COc1ccc(CC2(CO)CCN(Cc3cnn(C)c3)CC2)cc1 | 0.00537
54 | Cc1cc(C)cc(NC(=O)NC2CCN(CC(=O)Nc3cccc(Cl)c3C)CC2)c1 | 0.963
55 | COC(=O)c1cccnc1NC(=S)NC(C)C | 37.7 (active)
56 | CN(C)S(=O)(=O)c1cccc(C(=O)Nc2cccnc2)c1 | 0.857
57 | CC(C)Cc1nnc(NC(=O)CCC(=O)Nc2ccc3cn[nH]c3c2)s1 | 0.683
58 | S=c1[nH]nc(-c2ccco2)n1/N=C/c1ccc(Br)s1 | 12.6 (active)
59 | CC1CC(C)(C)n2c(O)c(N=NC(N)=S)c3cccc1c32 (configuration not stated) | 24.8 (active)
60 | O=C(NC(CC(=O)N1CCN(c2ccccc2)CC1)c1ccccc1)c1ccccc1Cl (configuration not stated) | -2.77 (active)
61 | CCn1c(CN2C(=O)CSc3ccccc32)n[nH]c1=S | 0.96
62 | C/C(=N\NC(=O)CC(C)C)c1c(C(F)(F)F)[nH]n(-c2nc3ccccc3s2)c1=O | -1.82
63 | COc1cccc2sc(NNC(=O)c3nc4ccccc4s3)nc12 | 92.4 (active)
64 | O=C(NNS(=O)(=O)c1ccccc1)c1cnn(-c2ccc(Cl)cc2)c1C(F)(F)F | 0.887
65 | Cc1ccc(NCc2n[nH]c(=S)n2-c2ccccc2)cc1Cl | 20.1 (active)
66 | O=C(NC1CCN(Cc2ccccc2)CC1)c1c(F)cccc1F | -1.12

Row | Structure (SMILES) | B-score of Tl+ flux slope (higher = more flux/activation; lower = inhibition)
67 | CN(c1ccccc1)c1ccc(/C=c2\s/c(=C(/C#N)C(=O)C(C)(C)C)n(Cc3ccco3)c2=O)cc1 | 0.174
68 | CCCCSc1[nH]c(=O)c(C(=O)OCC)cc1C#N | 13 (active)
69 | CCNC(=S)NNC(=O)Cc1ccccc1 | 0.737
70 | O=C(Nc1ccccc1)/C(=C/c1ccc([N+](=O)[O-])cc1)NC(=O)c1ccccc1 | 0.951
71 | CC(/C=C/c1ccco1)=N/NC(=O)C1COc2ccccc2O1 (configuration not stated) | 0.221
72 | COc1ccc(N2C(=O)CNC2=S)cc1 | 0.069
73 | Cn1c(C(=O)NCCc2ccsc2)cc2c(=O)n(C)c3ccccc3c21 | -3.14 (active)
74 | COc1ccc([N+](=O)[O-])cc1NC(=O)COC(=O)/C=C/c1ccco1 | -3.66 (active)
75 | Fc1ccc(NC(=S)N2CCc3[nH]c4ccccc4c3C2)cc1 | -0.241
76 | O=C(O)CSCc1nc2ccccc2s1 | 0.175
77 | CCn1c(O)c(N=NC2=NC(=O)CS2)c2cc(C)ccc21 | 8.24 (active)
78 | Cc1ccc(-c2nnn(CC(=O)N(Cc3ccco3)C(C(=O)NC(C)(C)C)c3ccncc3)n2)o1 (configuration not stated) | -1.04
79 | COc1ccc(OCCC(=O)c2ccc(OC)cc2)cc1 | 0.534
80 | CN(C)c1ccc(C=C2C(=O)OC3(CCCC3)OC2=O)cc1 | -0.977
81 | CCOC(=O)C(=O)C1C(=O)Nc2ccccc21 (configuration not stated) | inactive
82 | O=C(CNC(=O)c1ccco1)OCC(=O)c1ccccc1 | 7.3 (active)
83 | N#Cc1c(NCCO)ccc([N+](=O)[O-])c1NCCO | -0.904
84 | Cc1ccc2cc(/C=N/NC(=O)[C@@H]3CCCN3)c(Cl)nc2c1 | 0.721
85 | CC1Cc2ccccc2N1S(=O)(=O)c1ccc(Cl)nc1 (configuration not stated) | -1.44
86 | CCOC(=O)C1CCN(C(=O)Nc2ccc(C)c(Cl)c2)CC1 | 0.0935
87 | CCOC(=O)C1CCN(C(=O)Nc2cccc(OC)c2)CC1 | 0.26
88 | COC(=O)[C@H](CC(C)C)NC(=O)N1CCCCC1C (some centres not stated) | -0.124

Row | Structure (SMILES) | B-score of Tl+ flux slope (higher = more flux/activation; lower = inhibition)
89 | CC(CC(=O)Nc1cc(C(F)(F)F)ccc1Cl)c1ccccc1 (configuration not stated) | -1.96
90 | COc1cccc(CNC(=O)CCN2C(=S)NC(C)(C)CC2C)c1 (configuration not stated) | -1.19
91 | NS(=O)(=O)c1ccc(NC(=S)NC(=O)c2cccnc2)cc1 | 1.98 (active)
92 | Cc1cccc(CSc2nc3c(c(=O)n2C)SCC3)c1 | -0.478
93 | CC(C)Cc1ccc(C(C)C(=N)N)cc1 (configuration not stated) | 0.737
94 | CC(C)c1ccc2c(c1)c(SC(C)(C)C)c(CC(C)(C)C(=O)O)n2Cc1ccc(Cl)cc1 | 6.52 (active)
95 | COC(=O)/C=C(\Oc1ccccc1)C1(O)CCCCC1 | 0.292
96 | CC(C)CNC(=O)COC(=O)/C=C/c1ccco1 | 0.238
97 | Cc1ccccc1NC(=S)NNC(=O)c1cccc(Br)c1 | 11.3 (active)
98 | O=C(NC(Nc1nc2ccc([N+](=O)[O-])cc2s1)(C(F)(F)F)C(F)(F)F)c1ccccc1 | 18.8 (active)
99 | C(=N/Nc1cc(N2CCOCC2)nc(N2CCOCC2)n1)/c1ccccc1 | -0.154
100 | O=c1c2ccccc2[nH]c(=S)n1CCN1CCC(=C(c2ccc(F)cc2)c2ccc(F)cc2)CC1 | 8.36 (active)
101 | COc1ccc(S(=O)(=O)Nc2ccc(O)c(Sc3nc4ccccc4s3)c2)cc1 | -1.09
102 | COc1cccc(N2C(=O)CC(N3CCc4ccccc4C3)C2=O)c1 (configuration not stated) | 0.0221
103 | Cc1ccc2c(c1)c1ncn(Cc3ccc(F)cc3)c(=O)c1n2C | -2.08
104 | Cc1ccc(-c2nc(C#N)c(NCCCn3ccnc3)o2)cc1 | -0.3
105 | COc1cccc(NC(=S)NCc2ccccn2)c1 | -0.247
106 | CN(C)c1nc(=Nc2cccc(Cl)c2)ss1 | 87 (active)
107 | C/C(=N/NC(=O)c1ccc(Br)o1)c1ccc(C)o1 | 2.02

— PubChem BioAssay AID1456 (Vanderbilt High Throughput Screening Facility, 2008)
